Assay [1] can be described thus: Quantitative High-Throughput drug screen in 47 multiple myeloma cell lines against the NCATS MIPE library collection: OCIMY7_PLB cell viability assay (AID 1918987). Note: nearly all actives have a fitted effect of over 65% in size. Note: potency is the fitted concentration of half-maximal effect. The method, boiled down:
(§1)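 500 cells/well per myeloma line exposed to pinned MIPE 4.0 compounds for 48 h at 37 °C, 5% CO2. Viability read as ATP by CellTiter-Glo luminescence, normalised to DMSO-only (100%) and media-only (0%) wells.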

Assay [2] can be described thus: Quantitative High-Throughput drug screen in 47 multiple myeloma cell lines against the NCATS MIPE library collection: OCIMY5_PLB cell viability assay (AID 1918988). Note: potency is the fitted concentration of half-maximal effect; nearly all actives have a fitted effect of over 65% in size. The method, boiled down: as §1
The nature of assay [3]: Quantitative High-Throughput drug screen in 47 multiple myeloma cell lines against the NCATS MIPE library collection: OPM1_PLB cell viability assay (AID 1918989). Note: nearly all actives have a fitted effect of over 40% in size. Note: potency is the fitted concentration of half-maximal effect. The method, boiled down: as §1
Assay [4] can be described thus: Quantitative High-Throughput drug screen in 47 multiple myeloma cell lines against the NCATS MIPE library collection: SKMM1_PLB cell viability assay (AID 1919863). Note: potency is the fitted concentration of half-maximal effect; nearly all actives have a fitted effect of over 35% in size. Particulars: SKMM1 myeloma viability, CellTiter-Glo ATP, 48 h; viability: stronger effect = lower value. In a few lines: as §1
(In general: In ATP-based viability assays light output follows the ATP content of the culture.)

Assay [5] in a line: Quantitative High-Throughput drug screen in 47 multiple myeloma cell lines against the NCATS MIPE library collection: XG6_PLB cell viability assay (AID 1919865). Note: nearly all actives have a fitted effect of over 40% in size. Note: potency is the fitted concentration of half-maximal effect. The method, boiled down:
as §1

Assay [6] in a line: Quantitative High-Throughput drug screen in 47 multiple myeloma cell lines against the NCATS MIPE library collection: XG1_PLB cell viability assay (AID 1919866). Note: potency is the fitted concentration of half-maximal effect; nearly all actives have a fitted effect of over 35% in size. The method, boiled down: as §1
Assay [7] can be described thus: Quantitative High-Throughput drug screen in 47 multiple myeloma cell lines against the NCATS MIPE library collection: VP6_DJ cell viability assay (AID 1919867). Note: nearly all actives have a fitted effect of over 40% in size. Note: potency is the fitted concentration of half-maximal effect. The method, boiled down:
as §1

Assay [8] can be described thus: Quantitative High-Throughput drug screen in 47 multiple myeloma cell lines against the NCATS MIPE library collection: KMS11_JCRBsus cell viability assay (AID 1919873). Note: potency is the fitted concentration of half-maximal effect; nearly all actives have a fitted effect of over 50% in size. In a few lines:
as §1

A short description of assay [9]: Quantitative High-Throughput drug screen in 47 multiple myeloma cell lines against the NCATS MIPE library collection: U266_ATCC cell viability assay (AID 1919864). Note: potency is the fitted concentration of half-maximal effect; nearly all actives have a fitted effect of over 35% in size. The method, boiled down:
as §1

Assay [10] can be described thus: Quantitative High-Throughput drug screen in 47 multiple myeloma cell lines against the NCATS MIPE library collection: PE2_PLB cell viability assay (AID 1919869). Note: nearly all actives have a fitted effect of over 35% in size. Note: potency is the fitted concentration of half-maximal effect. In a few lines: as §1
A short description of assay [11]: Quantitative High-Throughput drug screen in 47 multiple myeloma cell lines against the NCATS MIPE library collection: RPMI8226_ATCC cell viability assay (AID 1919871). Note: nearly all actives have a fitted effect of over 30% in size. Note: potency is the fitted concentration of half-maximal effect. The method, boiled down: as §1
Assay [12] in a line: qHTS drug screen for cell cycle checkpoint inhibitors in PARPi-resistant BRCA-mutant ovarian cancer cell lines. (AID 1963452; calls by dose curve). To be noted: PEO1/OlaR viability, CellTiter-Glo luminescence, 96 h, stronger effect = lower value. In a few lines:
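PEO1, PEO4 and PEO1/OlaR ovarian cancer cells, 600 per well, exposed 96 h at 37C to a dilution series. Viability read by CellTiter-Glo luminescence, normalized to DMSO and empty wells; activity summarized as Z-AUC.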
Background: Quantitative high-throughput screening tests each substance at several concentrations.

A short description of assay [13]: Quantitative High-Throughput drug screen in 47 multiple myeloma cell lines against the NCATS MIPE library collection: UTMC2_PLB cell viability assay (AID 1919868). Note: potency is the fitted concentration of half-maximal effect; nearly all actives have a fitted effect of over 55% in size. Particulars: CellTiter-Glo ATP luminescence, 48 h; viability (% of DMSO control): at 45.8 µM (top of the series) unless noted. The method, boiled down:
as §1

Assay [14] is described as follows: Quantitative High-Throughput drug screen in 47 multiple myeloma cell lines against the NCATS MIPE library collection: KMS28BM_JCRB cell viability assay (AID 1919874). Note: nearly all actives have a fitted effect of over 35% in size. Note: potency is the fitted concentration of half-maximal effect. The method, boiled down: as §1
Assay [15] in a line: Quantitative High-Throughput drug screen in 47 multiple myeloma cell lines against the NCATS MIPE library collection: KMS34_JCRB cell viability assay (AID 1918985). Note: nearly all actives have a fitted effect of over 40% in size. In a few lines: as §1
The nature of assay [16]: Quantitative High-Throughput drug screen in 47 multiple myeloma cell lines against the NCATS MIPE library collection: PCM6_Riken cell viability assay (AID 1919870). Note: nearly all actives have a fitted effect of over 30% in size. Note: potency is the fitted concentration of half-maximal effect. The method, boiled down:
as §1

A short description of assay [17]: Quantitative High-Throughput drug screen in 47 multiple myeloma cell lines against the NCATS MIPE library collection: OPM2_DSMZ cell viability assay (AID 1919872). Note: nearly all actives have a fitted effect of over 30% in size. In a few lines:
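CellTiter-Glo luminescence (ATP) after 48 h compound exposure, 37C/5% CO2; 500 cells/well; MIPE 4.0 approved/investigational drugs pinned in; DMSO = 100%, media only = 0% viability.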

Assay [18] in a line: qHTS for identification of novel therapeutic agents for treatment of microphthalmiaassociated transcription factor (MiT) renal cell carcinoma (RCC) (AID 1963991).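 Note: curves scaled with 100% = DMSO viability and 0% = empty wells.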 Particulars: CellTiter-Glo, 48 h, stronger effect = lower value. The method, boiled down: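 UOK109/UOK124/UOK145 (TFE3 fusions, three partners); 500 cells/well; MIPE v4.0, 1912 cpds, 11 conc.; 48 h, 37 C; CellTiter-Glo, 15 min RT; lum. Norm.: DMSO 100%, empty 0%.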

Assay [19] is described as follows: qHTS profiling for inhibitors of Plasmodium falciparum proliferation (AID 504749). Note: potency is the fitted concentration of half-maximal effect; nearly all actives have a fitted effect of over 60% in size. To be noted: P. falciparum in erythrocytes, SYBR Green DNA, 72 h. The method, boiled down:
(§2)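 P. falciparum-infected erythrocytes (0.3% parasitemia, 2.5% hematocrit) incubated with compound 72 h at 37 C, 5% CO2. Parasite DNA detected by SYBR Green after lysis, overnight at room temperature; normalised to 0.29 uM artemisinin and DMSO.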

A further assay relates to 3D7. Described as above. Particulars: P. falciparum in erythrocytes, SYBR Green DNA, 72 h; series mostly up to 28.7 µM. The method, boiled down: as §2
[20] abbreviates: measured here: PEO1 parental Z-AUC.

Results filed as inconclusive are left out. Activity calls are given as the source filed them. Unless noted, calls come from the whole dose curve; as a rule, active = well fitted curve in the direction sought with a large enough effect; inconclusive = small, poorly fitted or top-dose-only effect, or another doubt; inactive = no such curve, though single readings can be large; an effect the other way counts as inactive or inconclusive.

Take `CC(C)(C)NC(=O)[C@H]1CN(Cc2cccnc2)CCN1C[C@@H](O)C[C@@H](Cc1ccccc1)C(=O)N[C@H]1c2ccccc2C[C@H]1O`: the Potency in [1] is 10.5 µM (active); in assay [2], 26.4 µM (active); in assay [3], 11.8 µM (active); in assay [4] it was 18.7 µM (active); in [5] it was 23.5 µM (active); in [6], 2.96 µM (active). For the same molecule, the Potency was 7.43 µM (active) in assay [7] and 18.7 µM (active) in [8].
In the case of `COc1cc2c(Nc3ccc(NC(=O)c4ccccc4)cc3)ncnc2cc1OCCCN1CCOCC1`, the Potency is 2.64 µM (active) in assay [1]; 18.7 µM (active) in assay [2]; 20.9 µM (active) in [3]; 23.5 µM (active) in assay [9]; 14.8 µM (active) in assay [5]; 20.9 µM (active) in assay [6]. The Potency in [7] was 14.8 µM (active); in [10], 20.9 µM (active); in [11], 23.5 µM (active); in [8] it was 10.5 µM (active). Besides, the Z-AUC in [12] was 0.665 (inactive); in assay [12] (setting [20]), 0.378; in [12] (measured here: PEO4 Z-AUC), -0.00174.
Consider `Cc1nc2ccc(CN(C)c3ccc(C(=O)N[C@@H](CCC(=O)O)C(=O)O)s3)cc2c(=O)[nH]1`, for which the Potency result in assay [1], in assay [5], in [7], in [10], in assay [11] and in assay [14] was “inactive” each time. Further, the Potency in [2] is 5.26 µM (active); in [3], 0.469 µM (active); in assay [9], 11.8 µM (active); in [6], 0.235 µM (active); in assay [13] it was 1.66 µM (active); in assay [8] it was 0.0093 µM (active). Moreover, the values for the Z-AUC in [12], in assay [12] (setting [20]) and in [12] (measured here: PEO4 Z-AUC) were -1.54 (inactive), -1.34 and -0.15, respectively.
Regarding `O=C1CCC[C@@H]2[C@H]3CCC[N+]4([O-])CCC[C@@H](CN12)[C@@H]34` (some centres undefined), the Potency entry in assay [15], in assay [3], in assay [10], in assay [16] and in [17] was “inactive” throughout. Also, the Potency in assay [7] is 6.62 µM (active). Further, the z-score in [18] (TFE3-RCC UOK109 viability, measured here: UOK109 Z-AUC) stood at 0.308; in assay [18] (TFE3-RCC viability, measured here: UOK124 Z-AUC), 0.251; in assay [18] (TFE3-RCC viability, measured here: UOK145 Z-AUC) it was 0.512.
As to `Cc1cc(Nc2cc(CN3CCOCC3)c3nc(C)c(Cc4ccc(Cl)cc4F)n3n2)n[nH]1`, the Potency is 2.64 µM (active) in [1]; 3.32 µM (active) in [2]; 16.6 µM (active) in assay [3]; 16.6 µM (active) in [4]; 20.9 µM (active) in assay [9]; 13.2 µM (active) in [5]. For the same molecule, the Potency in [7] was 13.2 µM (active); in assay [13], 2.35 µM (active); in [10] it was 5.26 µM (active); in assay [16], 16.6 µM (active); in assay [11], 2.35 µM (active); in [8], 1.18 µM (active). Also, in assay [14], the Potency is 14.8 µM (active). For the same molecule, the Potency entry in [17] was “inactive”. Moreover, the Z-AUC is -0.469 (inactive) in assay [12], -0.486 in assay [12] (setting [20]) and -1.95 in [12] (measured here: PEO4 Z-AUC).
With `Nc1ccn([C@@H]2O[C@H](CO)[C@H](O)C2(F)F)c(=O)n1`, the Potency in [1] was 0.001 µM (active); in [2], 5.9 µM (active); in [4], 0.0264 µM (active); in [9], 14.8 µM (active); in assay [5], 0.0743 µM (active); in assay [6], 0.0209 µM (active). For the same molecule, the Potency in assay [7] was 0.526 µM (active); in [13], 0.0148 µM (active); in [10], 0.332 µM (active); in assay [16] it was 1.87 µM (active); in assay [11], 0.469 µM (active); in [8], 0.296 µM (active). For the same molecule, the Potency in assay [14] was 5.26 µM (active); in assay [19] (parasite line A) it was 5.62 µM (active); in assay [19] (parasite line B) it was 0.316 µM (active); with 3D7 it was 3.16 µM (active). In addition, the Potency result in [17] is “inactive”.

For the origin of these results see PubChem BioAssay (NCATS).
